Assays:
Experiment in all cases: protein-binding microarray (PBM); PBM: ~300 nM protein, 6 mM HEPES pH 7.8, 80 mM KCl, 0.5 mM EDTA, 0.5 mM EGTA, 6% glycerol, 35 ng/ul poly-dIdC, 1% milk, 1 h, room temperature; Ap Aiptasia and Nv Nematostella (sea anemones) / Co Capsaspora / Aq Amphimedon (sponge) / Dm Drosophila / Hu human; RHD is the Rel homology domain; high values mean tight binding
Details in all cases: dsDNA, one strand shown
GST-Ap-NF-kB RHD = biological target: T1, GST-Ap-NF-kB RHD (Exaiptasia pallida (Aiptasia), UniProt A0A913YAJ5 2-422)
T1 sequence: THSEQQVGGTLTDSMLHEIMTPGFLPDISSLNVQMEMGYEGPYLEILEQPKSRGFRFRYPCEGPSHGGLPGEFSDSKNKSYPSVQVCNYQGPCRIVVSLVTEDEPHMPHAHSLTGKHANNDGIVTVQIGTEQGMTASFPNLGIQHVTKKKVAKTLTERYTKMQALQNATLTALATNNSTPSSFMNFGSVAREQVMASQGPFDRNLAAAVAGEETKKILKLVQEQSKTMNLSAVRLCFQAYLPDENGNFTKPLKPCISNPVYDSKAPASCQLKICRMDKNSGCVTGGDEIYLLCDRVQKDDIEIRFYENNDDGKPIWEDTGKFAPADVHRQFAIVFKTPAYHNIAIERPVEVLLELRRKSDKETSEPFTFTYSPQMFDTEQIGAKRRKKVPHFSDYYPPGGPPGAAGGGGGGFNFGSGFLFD

[1] = biological target: T2, GST-Nv-NF-kB (Cys allele) (Nematostella vectensis, UniProt E5G601 2-411)
T2 sequence: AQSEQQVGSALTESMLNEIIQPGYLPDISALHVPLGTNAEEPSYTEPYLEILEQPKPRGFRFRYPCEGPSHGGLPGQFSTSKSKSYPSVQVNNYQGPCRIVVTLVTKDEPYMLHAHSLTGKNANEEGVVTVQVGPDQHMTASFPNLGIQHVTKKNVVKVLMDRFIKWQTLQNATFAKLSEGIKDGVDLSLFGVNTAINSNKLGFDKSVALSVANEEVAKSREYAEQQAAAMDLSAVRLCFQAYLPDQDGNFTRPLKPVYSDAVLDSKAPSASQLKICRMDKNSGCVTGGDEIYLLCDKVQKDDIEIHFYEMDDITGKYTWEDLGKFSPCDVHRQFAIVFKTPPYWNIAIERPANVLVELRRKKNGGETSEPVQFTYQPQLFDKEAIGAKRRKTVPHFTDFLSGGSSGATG

GST-Co-NF-kB = biological target: T3, GST-Co-NF-kB (Capsaspora owczarzaki, UniProt F1ARL5 200-546)
T3 sequence: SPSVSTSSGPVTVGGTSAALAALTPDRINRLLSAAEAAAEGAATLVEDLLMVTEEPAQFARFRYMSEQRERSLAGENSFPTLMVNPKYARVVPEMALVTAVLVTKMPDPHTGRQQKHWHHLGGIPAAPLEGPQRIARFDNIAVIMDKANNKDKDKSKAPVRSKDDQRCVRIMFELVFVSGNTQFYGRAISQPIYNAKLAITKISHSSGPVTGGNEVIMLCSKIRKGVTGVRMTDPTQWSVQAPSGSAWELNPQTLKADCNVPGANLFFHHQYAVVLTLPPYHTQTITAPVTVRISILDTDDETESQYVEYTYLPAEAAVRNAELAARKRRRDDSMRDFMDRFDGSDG

GST-Dm-Relish = biological target: T4, GST-Dm-Relish (Drosophila melanogaster, UniProt Q94527 99-473)
T4 sequence: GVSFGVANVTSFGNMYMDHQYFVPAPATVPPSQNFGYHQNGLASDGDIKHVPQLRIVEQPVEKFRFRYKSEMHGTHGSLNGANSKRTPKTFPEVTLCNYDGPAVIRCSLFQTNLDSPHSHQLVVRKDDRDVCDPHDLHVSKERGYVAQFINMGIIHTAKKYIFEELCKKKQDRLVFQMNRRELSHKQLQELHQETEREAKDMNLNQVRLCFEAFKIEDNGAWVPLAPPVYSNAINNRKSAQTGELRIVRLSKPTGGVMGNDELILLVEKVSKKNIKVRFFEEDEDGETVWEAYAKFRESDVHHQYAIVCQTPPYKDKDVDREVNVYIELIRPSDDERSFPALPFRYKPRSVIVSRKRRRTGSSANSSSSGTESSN

GST-Aq-NF-kB = biological target: T5, GST-Aq-NF-kB (Amphimedon queenslandica, UniProt A9Y5G7 2-389)
T5 sequence: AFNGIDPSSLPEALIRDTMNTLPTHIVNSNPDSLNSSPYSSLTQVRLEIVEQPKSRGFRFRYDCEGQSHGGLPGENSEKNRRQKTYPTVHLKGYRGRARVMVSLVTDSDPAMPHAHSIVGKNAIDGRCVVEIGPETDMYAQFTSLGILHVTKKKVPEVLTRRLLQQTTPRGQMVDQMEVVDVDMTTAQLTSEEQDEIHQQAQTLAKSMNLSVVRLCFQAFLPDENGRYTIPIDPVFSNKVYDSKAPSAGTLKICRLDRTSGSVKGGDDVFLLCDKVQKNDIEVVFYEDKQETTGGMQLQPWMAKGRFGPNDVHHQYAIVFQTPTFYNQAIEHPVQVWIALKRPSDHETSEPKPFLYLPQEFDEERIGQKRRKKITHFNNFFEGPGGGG

Row | Sequence | binding signal (GST-Ap-NF-kB RHD) [z-score] | binding signal [1] [z-score] | binding signal (GST-Co-NF-kB) [z-score] | binding signal (GST-Dm-Relish) [z-score] | binding signal (GST-Aq-NF-kB) [z-score]
1 | CCGATTAACATCAGGCAATTCCCTGATGTTAATCGGGTCTTGATTCGCTTGACGCTGCTG | 2.76 | 5.17 | 1.58 | 2.03 | 6.13
2 | CCGATTAACATCAACCCCGTTTCTGATGTTAATCGGGTCTTGATTCGCTTGACGCTGCTG | 1.51 | 1.29 | 1.63 | 1.65 | 2.24
3 | CCGATTAACATCAGGGAAAGAAATGATGTTAATCGGGTCTTGATTCGCTTGACGCTGCTG | 1.61 | 3.74 | 4.91 | 1.72 | 3.72
4 | CCGATTAACATCACGGGATTTACTGATGTTAATCGGGTCTTGATTCGCTTGACGCTGCTG | 2.52 | 2.6 | 1.01 | 7.12 | 3.52
5 | CCGATTAACATCAGGGAATTAAATGATGTTAATCGGGTCTTGATTCGCTTGACGCTGCTG | 2.06 | 4.46 | 3.84 | 2.47 | 4.32
6 | CCGATTAACATCAGAAGTTTCCCTGATGTTAATCGGGTCTTGATTCGCTTGACGCTGCTG | 4.01 | 5.91 | 5.14 | 3.08 | 6.09
7 | CCGATTAACATCAATTGCCCCCCTGATGTTAATCGGGTCTTGATTCGCTTGACGCTGCTG | 4.5 | 2.81 | 5.24 | 3.87 | 4.63
8 | CCGATTAACATCAGGGGAGTACATGATGTTAATCGGGTCTTGATTCGCTTGACGCTGCTG | 4.22 | 2.88 | 3.31 | 6.35 | 3.06
9 | CCGATTAACATCAATGGGAATTCTGATGTTAATCGGGTCTTGATTCGCTTGACGCTGCTG | 2.8 | 4.72 | 2.98 | 4.26 | 3.51
